The supplement of paper PMC10849652
Targets with a hit are over-represented here; the source holds about 8,800 in all. About 0.5% of all pairs of compound and target were hits.

Key:
Assay in all cases: log2 fold change, soluble protein after heating vs DMSO (PISA); higher = thermal stabilisation; K562 lysate, 10 uM; active = over 0.2 and 3.5 SD of the protein, either way, in both replicates (recomputed)
erlotinib = compound: C#Cc1cccc(Nc2ncnc3cc(OCCOC)c(OCCOC)cc23)c1 [erlotinib]
Procedure, shortened: (§1)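 The values are log-two fold changes in thermal stability compared with solvent controls and come from duplicates. They were obtained by TMTpro 16plex LC-MS/MS, with channel sums equalised, on the supernatant after 21,000xg for 90 min. That supernatant came from crude K562 extract at 1 mg/mL protein treated with 10 μM compound for 30 min, heated for 3 min across 48°C-58°C, pooled and brought to 0.5% NP-40 at 4°C.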

[1] = compound: C/C(=N\NC(=O)C1=CC(=CC=C1)S(=O)(=O)N2CCOCC2)/C3=C(C=CC(=C3)Cl)O
Procedure, shortened: as §1

[2] = compound: C1=CC(=CC=C1C2=NC3=C(N2)C=C(C=C3)C(=O)N)OC4=CC=C(C=C4)Cl
Procedure, shortened: as §1

[3] = compound: C1=CC2=C(C=CC(=C2)/C=C\3/C(=O)NC(=NCC4=CC=CS4)S3)N=C1
Procedure, shortened: as §1

[4] = compound: C1=CC2=NC=CN=C2C=C1/C=C/3\C(=O)NC(=O)S3
Procedure, shortened: as §1

[5] = compound: C1=CC=C(C=C1)C2=NC(=C(N2)C3=CC=NC=C3)C4=CC(=C(C=C4)Cl)O
Procedure, shortened: as §1

[6] = compound: C1=CC=C2C(=C1)C3=NNC4=CC=CC(=C43)C2=O
Procedure, shortened: as §1

[7] = compound: C1CCN(C1)C(=O)NC2=CC=CC(=C2)NC3=NC=C(C(=N3)NCCC4=CN=CN4)Br
Procedure, shortened: as §1

[8] = compound: C1CN(CCC1(CC2=CC=C(C=C2)Cl)N)C3=NC=NC4=C3C=CN4
Procedure, shortened: as §1

IRAK-1-4 Inhibitor I = compound: C1COCCN1CCN2C3=CC=CC=C3N=C2NC(=O)C4=CC(=CC=C4)[N+](=O)[O-] [IRAK-1-4 Inhibitor I]
Procedure, shortened: as §1

ibrutinib = compound: C=CC(=O)N1CCC[C@@H](n2nc(-c3ccc(Oc4ccccc4)cc3)c3c(N)ncnc32)C1 [ibrutinib]
Procedure, shortened: as §1

[9] = compound: CC(=O)c1cnc2ccc(-c3cc(Cl)c(O)c(Cl)c3)nc2c1N[C@H]1CC[C@H](CN(C)C)CC1
Procedure, shortened: as §1

ralimetinib = compound: CC(C)(C)Cn1c(N)nc2ccc(-c3[nH]c(C(C)(C)C)nc3-c3ccc(F)cc3)nc21 [ralimetinib]
Procedure, shortened: as §1

[10] = compound: CC(C)(O)CC(=O)NCCn1ccc2ncnc(Nc3ccc(Oc4cccc(C(F)(F)F)c4)c(Cl)c3)c21
Procedure, shortened: as §1

[11] = compound: CC(C)C1=C2N=C(C=C(N2N=C1)NCC3=CC=CC=C3)NCCCCCCN
Procedure, shortened: as §1

[12] = compound: CC1=C(C(CC(=O)N1)C2=CC=C(C=C2)C(F)(F)F)C(=O)NC3=C(C=C4C(=C3)C=NN4)F
Procedure, shortened: as §1

[13] = compound: CC1=C(C2=C(C=C1)C(=O)C3=CC=CC=C3N2CCCN)C
Procedure, shortened: as §1

[14] = compound: CC1=C(C=C(C=C1)NC(=O)C2=CC(=CC=C2)C(C)(C)C#N)NC3=CC4=C(C=C3)N=CN(C4=O)C
Procedure, shortened: as §1

[15] = compound: CC1=C(C=C(C=C1)NC(=O)C2=CC(=CC=C2)N(C)C)NC(=O)C3=CC=C(C=C3)O
Procedure, shortened: as §1

[16] = compound: CC1=CC=C(C=C1)SC2=C3C=C(SC3=CN=C2)C(=O)N
Procedure, shortened: as §1

Measured: log2 fold change

TPM4 (UniProt P67936)
UniProt P67936, sequence (P67936 whole entry, looked up): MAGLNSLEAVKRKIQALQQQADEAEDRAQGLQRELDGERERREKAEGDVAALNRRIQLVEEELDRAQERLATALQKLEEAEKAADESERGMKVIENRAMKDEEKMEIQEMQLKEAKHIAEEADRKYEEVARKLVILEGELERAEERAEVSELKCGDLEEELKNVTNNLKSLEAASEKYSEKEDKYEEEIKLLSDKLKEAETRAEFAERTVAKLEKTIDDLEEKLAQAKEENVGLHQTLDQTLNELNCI
inactive: erlotinib 0.028 | [1] 0.048 | [2] 0.005 | [3] 0.058 | [4] -0.012 | [5] 0.001 | [6] 0.009 | [7] -0.064 | [8] -0.012 | IRAK-1-4 Inhibitor I 0.028 | ibrutinib -0.019 | [9] -0.021 | ralimetinib 0.003 | [10] -0.023 | [11] -0.023 | [12] -0.038 | [13] 0.012 | [14] 0.01 | [15] 0.013 | [16] 0.006

TIMM44 (UniProt O43615)
inactive: erlotinib -0.019 | [1] -0.02 | [2] -0.008 | [3] -0.019 | [4] 0.041 | [5] -0.012 | [6] 0.03 | [7] -0.019 | [8] 0.004 | IRAK-1-4 Inhibitor I -0.011 | ibrutinib 0.03 | [9] 0.005 | ralimetinib -0.008 | [10] -0.076 | [11] 0.013 | [12] 0.066 | [13] 0.025 | [14] -0.035 | [15] -0.005 | [16] 0.015

TTF2 (UniProt Q9UNY4)
UniProt Q9UNY4, sequence (Q9UNY4 whole entry, looked up): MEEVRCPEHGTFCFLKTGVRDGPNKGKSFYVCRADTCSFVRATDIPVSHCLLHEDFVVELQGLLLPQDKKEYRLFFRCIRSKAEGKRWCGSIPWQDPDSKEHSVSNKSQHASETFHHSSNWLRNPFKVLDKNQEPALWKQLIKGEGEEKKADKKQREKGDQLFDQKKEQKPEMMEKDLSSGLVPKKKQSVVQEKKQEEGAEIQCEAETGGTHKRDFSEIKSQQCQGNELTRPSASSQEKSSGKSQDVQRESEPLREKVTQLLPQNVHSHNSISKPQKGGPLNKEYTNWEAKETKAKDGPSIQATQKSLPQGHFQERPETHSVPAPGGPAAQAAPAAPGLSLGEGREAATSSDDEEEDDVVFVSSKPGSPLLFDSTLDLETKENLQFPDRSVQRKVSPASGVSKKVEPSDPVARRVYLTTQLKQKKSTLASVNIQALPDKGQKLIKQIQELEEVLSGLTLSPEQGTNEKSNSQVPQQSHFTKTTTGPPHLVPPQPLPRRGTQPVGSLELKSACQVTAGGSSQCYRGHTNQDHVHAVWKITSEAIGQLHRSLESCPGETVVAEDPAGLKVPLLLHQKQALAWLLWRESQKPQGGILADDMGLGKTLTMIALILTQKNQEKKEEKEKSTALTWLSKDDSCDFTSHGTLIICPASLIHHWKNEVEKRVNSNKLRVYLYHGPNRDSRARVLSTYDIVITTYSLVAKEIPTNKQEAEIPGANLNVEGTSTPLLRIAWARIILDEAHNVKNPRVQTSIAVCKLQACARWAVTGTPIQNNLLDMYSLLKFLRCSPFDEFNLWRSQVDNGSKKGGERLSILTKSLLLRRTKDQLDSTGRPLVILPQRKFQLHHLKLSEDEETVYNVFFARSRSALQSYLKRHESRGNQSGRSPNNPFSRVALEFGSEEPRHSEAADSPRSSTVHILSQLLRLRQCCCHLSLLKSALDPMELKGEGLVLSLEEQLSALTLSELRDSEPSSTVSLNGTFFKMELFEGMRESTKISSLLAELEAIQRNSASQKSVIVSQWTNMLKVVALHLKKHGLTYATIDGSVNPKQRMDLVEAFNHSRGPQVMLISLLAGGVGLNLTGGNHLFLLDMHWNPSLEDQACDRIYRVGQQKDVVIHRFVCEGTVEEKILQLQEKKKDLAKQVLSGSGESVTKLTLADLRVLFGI
inactive: erlotinib 0.043 | [1] -0.003 | [2] 0.063 | [3] -0.001 | [4] -0.026 | [5] 0.042 | [6] -0.046 | [7] 0.039 | [8] 0.032 | IRAK-1-4 Inhibitor I -0.006 | ibrutinib 0.003 | [9] -0.121 | ralimetinib 0.035 | [10] -0.006 | [11] -0.02 | [12] 0.037 | [13] -0.084 | [14] -0.058 | [15] -0.018 | [16] -0.115

TPX2 (UniProt Q9ULW0)
inactive: erlotinib -0.014 | [1] -0.008 | [2] 0.032 | [3] -0.022 | [4] -0.013 | [5] 0.019 | [6] 0.001 | [7] -0.005 | [8] -0.026 | IRAK-1-4 Inhibitor I 0.006 | ibrutinib 0.024 | [9] -0.01 | ralimetinib 0.003 | [10] -0.006 | [11] 0.036 | [12] -0.005 | [13] -0.008 | [14] 0.062 | [15] 0.001 | [16] -0.01

UBXN6 (UniProt Q9BZV1)
UniProt Q9BZV1, sequence (Q9BZV1 whole entry, looked up): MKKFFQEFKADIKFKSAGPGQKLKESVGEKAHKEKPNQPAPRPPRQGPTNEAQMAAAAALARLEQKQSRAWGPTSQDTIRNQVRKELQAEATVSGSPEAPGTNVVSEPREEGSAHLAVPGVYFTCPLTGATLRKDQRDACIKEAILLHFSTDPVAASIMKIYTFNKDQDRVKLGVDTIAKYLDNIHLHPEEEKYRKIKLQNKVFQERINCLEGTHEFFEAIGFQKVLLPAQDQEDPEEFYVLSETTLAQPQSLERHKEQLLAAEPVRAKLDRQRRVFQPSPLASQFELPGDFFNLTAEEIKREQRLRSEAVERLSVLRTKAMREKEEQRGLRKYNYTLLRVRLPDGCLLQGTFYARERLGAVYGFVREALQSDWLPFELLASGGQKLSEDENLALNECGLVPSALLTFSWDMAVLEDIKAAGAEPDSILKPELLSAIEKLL
inactive: erlotinib -0.02 | [1] 0.001 | [2] 0.001 | [3] -0.024 | [4] 0.006 | [5] 0.036 | [6] -0.073 | [7] 0 | [8] -0.005 | IRAK-1-4 Inhibitor I -0.007 | ibrutinib 0.046 | [9] 0.174 | ralimetinib 0.037 | [10] -0.012 | [11] 0.019 | [12] 0.121 | [13] -0.059 | [14] -0.038 | [15] 0.031 | [16] 0.041

TDRKH (UniProt Q9Y2W6)
UniProt Q9Y2W6, sequence (Q9Y2W6 whole entry, looked up): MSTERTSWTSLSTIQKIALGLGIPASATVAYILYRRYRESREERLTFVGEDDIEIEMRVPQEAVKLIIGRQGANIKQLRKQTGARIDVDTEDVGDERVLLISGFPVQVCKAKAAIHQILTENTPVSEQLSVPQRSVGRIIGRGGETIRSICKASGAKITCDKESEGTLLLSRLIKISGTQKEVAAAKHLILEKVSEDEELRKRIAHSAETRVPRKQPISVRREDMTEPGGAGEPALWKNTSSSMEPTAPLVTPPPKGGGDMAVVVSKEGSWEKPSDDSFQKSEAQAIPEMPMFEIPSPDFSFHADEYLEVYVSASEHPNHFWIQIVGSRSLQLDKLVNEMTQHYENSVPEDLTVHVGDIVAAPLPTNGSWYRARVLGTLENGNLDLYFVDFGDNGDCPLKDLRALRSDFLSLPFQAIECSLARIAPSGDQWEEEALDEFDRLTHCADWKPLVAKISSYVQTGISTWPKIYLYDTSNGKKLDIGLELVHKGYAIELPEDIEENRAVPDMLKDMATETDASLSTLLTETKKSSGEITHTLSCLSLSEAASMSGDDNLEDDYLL
inactive: erlotinib -0.067 | [1] 0.023 | [2] -0.017 | [3] -0.018 | [4] -0.065 | [5] 0.02 | [6] -0.086 | [7] -0.011 | [8] -0.022 | IRAK-1-4 Inhibitor I 0.047 | ibrutinib -0.028 | [9] -0.023 | ralimetinib 0.033 | [10] -0.027 | [11] -0.02 | [12] 0.003 | [13] -0.008 | [14] -0.006 | [15] -0.005 | [16] -0.035

TRIM25 (UniProt Q14258)
inactive: erlotinib -0.01 | [1] -0.024 | [2] 0.028 | [3] -0.004 | [4] -0.028 | [5] 0.032 | [6] 0.008 | [7] 0.064 | [8] 0.021 | IRAK-1-4 Inhibitor I -0.009 | ibrutinib -0.001 | [9] -0.001 | ralimetinib -0.013 | [10] 0.055 | [11] -0.011 | [12] -0.002 | [13] -0.005 | [14] 0.005 | [15] 0.004 | [16] 0.006

TCF12 isoform 3 (UniProt Q99081)
UniProt Q99081, sequence (Q99081 whole entry, looked up): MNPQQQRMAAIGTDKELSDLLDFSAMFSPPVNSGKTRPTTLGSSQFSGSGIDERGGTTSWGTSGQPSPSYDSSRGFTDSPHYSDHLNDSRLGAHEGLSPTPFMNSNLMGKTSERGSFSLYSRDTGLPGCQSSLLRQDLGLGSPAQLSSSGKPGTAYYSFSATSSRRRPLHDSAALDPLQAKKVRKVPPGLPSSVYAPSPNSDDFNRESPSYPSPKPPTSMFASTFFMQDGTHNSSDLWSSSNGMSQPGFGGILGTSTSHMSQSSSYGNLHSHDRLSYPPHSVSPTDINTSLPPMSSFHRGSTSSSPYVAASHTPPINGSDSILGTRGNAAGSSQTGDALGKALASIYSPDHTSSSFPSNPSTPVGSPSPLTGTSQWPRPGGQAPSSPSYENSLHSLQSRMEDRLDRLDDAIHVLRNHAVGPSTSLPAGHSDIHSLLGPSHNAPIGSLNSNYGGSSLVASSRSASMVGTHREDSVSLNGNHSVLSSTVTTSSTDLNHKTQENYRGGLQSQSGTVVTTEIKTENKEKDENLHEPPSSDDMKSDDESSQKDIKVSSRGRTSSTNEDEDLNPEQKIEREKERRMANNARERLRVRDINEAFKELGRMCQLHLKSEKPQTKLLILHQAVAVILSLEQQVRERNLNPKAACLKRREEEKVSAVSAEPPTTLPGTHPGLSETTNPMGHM
inactive: erlotinib -0.001 | [1] -0.025 | [2] 0.081 | [3] 0.006 | [4] -0.004 | [5] -0.017 | [6] 0.003 | [7] -0.063 | [8] 0.006 | IRAK-1-4 Inhibitor I 0.051 | ibrutinib 0.059 | [9] -0.029 | ralimetinib -0.022 | [10] -0.054 | [11] 0.002 | [12] -0.008 | [13] 0.064 | [14] -0.008 | [15] 0.011 | [16] 0.109

UBR4 (UniProt Q5T4S7)
inactive: erlotinib 0 | [1] 0.039 | [2] -0.016 | [3] 0.017 | [4] -0.006 | [5] 0.008 | [6] -0.01 | [7] -0.021 | [8] 0.002 | IRAK-1-4 Inhibitor I -0.009 | ibrutinib -0.019 | [9] -0.008 | ralimetinib 0.02 | [10] -0.011 | [11] -0.02 | [12] 0.003 | [13] 0.011 | [14] 0.009 | [15] 0.014 | [16] 0.01

TLE3 isoform 4 (UniProt Q04726)
inactive: erlotinib 0.005 | [1] -0.025 | [2] 0.03 | [3] -0.012 | [4] 0 | [5] 0.016 | [6] -0.002 | [7] -0.006 | [8] 0.029 | IRAK-1-4 Inhibitor I -0.016 | ibrutinib -0.002 | [9] -0.01 | ralimetinib 0.003 | [10] -0.005 | [11] 0 | [12] -0.023 | [13] 0.012 | [14] -0.016 | [15] 0.003 | [16] -0.022

THOC5 (UniProt Q13769)
UniProt Q13769, sequence (Q13769 whole entry, looked up): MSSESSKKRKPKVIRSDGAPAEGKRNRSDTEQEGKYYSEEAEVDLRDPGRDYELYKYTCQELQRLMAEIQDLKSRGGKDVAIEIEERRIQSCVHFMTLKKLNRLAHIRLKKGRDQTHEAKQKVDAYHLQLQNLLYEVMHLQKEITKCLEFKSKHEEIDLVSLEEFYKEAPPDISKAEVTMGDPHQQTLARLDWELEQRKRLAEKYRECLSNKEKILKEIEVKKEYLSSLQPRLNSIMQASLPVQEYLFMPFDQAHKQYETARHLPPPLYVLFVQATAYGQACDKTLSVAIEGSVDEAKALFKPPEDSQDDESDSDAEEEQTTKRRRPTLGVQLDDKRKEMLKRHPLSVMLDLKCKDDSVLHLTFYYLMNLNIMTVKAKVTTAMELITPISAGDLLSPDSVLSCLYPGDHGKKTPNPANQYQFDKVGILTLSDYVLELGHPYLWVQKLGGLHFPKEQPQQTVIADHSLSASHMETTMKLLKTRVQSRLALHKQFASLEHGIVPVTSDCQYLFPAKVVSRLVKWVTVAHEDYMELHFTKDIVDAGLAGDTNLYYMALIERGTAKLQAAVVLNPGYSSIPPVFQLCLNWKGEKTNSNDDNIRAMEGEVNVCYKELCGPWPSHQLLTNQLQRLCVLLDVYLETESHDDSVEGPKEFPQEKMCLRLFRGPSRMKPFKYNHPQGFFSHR
inactive: erlotinib 0.013 | [1] -0.105 | [2] 0.036 | [3] -0.035 | [4] 0.008 | [5] -0.001 | [6] -0.016 | [7] 0.005 | [8] 0.001 | IRAK-1-4 Inhibitor I -0.012 | ibrutinib 0.023 | [9] 0.004 | ralimetinib 0.015 | [10] -0.011 | [11] 0.008 | [12] -0.011 | [13] -0.002 | [14] 0.004 | [15] 0.018 | [16] -0.001

TPST2 (UniProt O60704)
UniProt O60704, sequence (O60704 whole entry, looked up): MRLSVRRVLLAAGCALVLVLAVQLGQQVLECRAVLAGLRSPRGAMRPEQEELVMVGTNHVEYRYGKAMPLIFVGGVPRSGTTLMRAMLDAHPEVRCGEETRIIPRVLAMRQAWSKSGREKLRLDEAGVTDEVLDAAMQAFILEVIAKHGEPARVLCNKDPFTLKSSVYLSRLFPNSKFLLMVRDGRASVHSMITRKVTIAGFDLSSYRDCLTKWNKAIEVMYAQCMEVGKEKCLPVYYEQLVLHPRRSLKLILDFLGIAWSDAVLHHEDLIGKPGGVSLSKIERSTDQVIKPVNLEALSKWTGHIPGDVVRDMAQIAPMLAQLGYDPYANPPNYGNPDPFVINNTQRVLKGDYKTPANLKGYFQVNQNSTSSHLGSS
inactive: erlotinib -0.064 | [1] -0.062 | [2] 0.042 | [3] 0.049 | [4] -0.002 | [5] -0.016 | [6] -0.06 | [7] 0.015 | [8] 0.032 | IRAK-1-4 Inhibitor I -0.038 | ibrutinib -0.098 | [9] -0.036 | ralimetinib 0.006 | [10] 0.019 | [11] -0.08 | [12] 0.039 | [13] -0.06 | [14] -0.039 | [15] -0.036 | [16] -0.08

TRAPPC6A isoform 2 (UniProt O75865)
UniProt O75865, sequence (O75865 whole entry, looked up): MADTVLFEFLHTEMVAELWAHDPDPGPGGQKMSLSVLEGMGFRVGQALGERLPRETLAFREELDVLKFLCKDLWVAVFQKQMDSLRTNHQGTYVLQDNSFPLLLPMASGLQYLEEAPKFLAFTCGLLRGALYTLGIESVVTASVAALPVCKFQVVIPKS
inactive: erlotinib 0.018 | [1] 0.095 | [2] 0.002 | [3] 0.049 | [4] -0.055 | [5] -0.016 | [6] -0.005 | [7] 0.154 | [8] 0.095 | IRAK-1-4 Inhibitor I 0.047 | ibrutinib -0.023 | [9] -0.011 | ralimetinib -0.027 | [10] -0.037 | [11] -0.031 | [12] -0.052 | [13] 0.012 | [14] 0.008 | [15] 0.004 | [16] -0.062

TUT4 (UniProt Q5TAX3)
inactive: erlotinib -0.009 | [1] -0.048 | [2] -0.014 | [3] -0.062 | [4] -0.054 | [5] -0.004 | [6] -0.021 | [7] -0.029 | [8] 0.019 | IRAK-1-4 Inhibitor I 0.023 | ibrutinib 0.024 | [9] -0.013 | ralimetinib 0.006 | [10] -0.07 | [11] 0.023 | [12] -0.003 | [13] -0.045 | [14] -0.165 | [15] -0.007 | [16] 0.041

TSPAN13 (UniProt O95857)
UniProt O95857, sequence (O95857 whole entry, looked up): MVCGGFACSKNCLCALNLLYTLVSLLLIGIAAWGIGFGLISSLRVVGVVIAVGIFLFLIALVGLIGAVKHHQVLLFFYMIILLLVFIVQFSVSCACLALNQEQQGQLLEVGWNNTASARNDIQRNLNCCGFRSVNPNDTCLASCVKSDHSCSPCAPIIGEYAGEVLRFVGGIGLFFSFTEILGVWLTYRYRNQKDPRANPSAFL
inactive: erlotinib 0.002 | [1] 0.053 | [2] 0.06 | [3] 0.003 | [4] -0.002 | [5] 0.008 | [6] -0.167 | [7] 0.202 | [8] -0.053 | IRAK-1-4 Inhibitor I -0.051 | ibrutinib 0.018 | [9] -0.001 | ralimetinib -0.048 | [10] -0.044 | [11] -0.083 | [12] 0.102 | [13] 0.036 | [14] 0.088 | [15] 0 | [16] -0.043

TSFM (UniProt P43897)
UniProt P43897, sequence (P43897 whole entry, looked up): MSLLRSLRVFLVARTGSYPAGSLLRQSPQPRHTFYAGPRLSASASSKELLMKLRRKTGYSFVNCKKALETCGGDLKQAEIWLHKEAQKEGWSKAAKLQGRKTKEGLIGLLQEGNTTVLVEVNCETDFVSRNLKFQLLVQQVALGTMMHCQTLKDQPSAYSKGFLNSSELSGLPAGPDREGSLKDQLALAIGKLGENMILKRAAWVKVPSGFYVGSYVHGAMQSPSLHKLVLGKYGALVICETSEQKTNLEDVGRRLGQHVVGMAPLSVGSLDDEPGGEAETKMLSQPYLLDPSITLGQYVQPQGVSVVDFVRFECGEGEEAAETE
inactive: erlotinib -0.013 | [1] 0.009 | [2] -0.035 | [3] -0.003 | [4] -0.002 | [5] 0.017 | [6] -0.063 | [7] 0.024 | [8] 0.034 | IRAK-1-4 Inhibitor I -0.024 | ibrutinib 0.004 | [9] -0.05 | ralimetinib 0.03 | [10] 0.026 | [11] 0.015 | [12] -0.024 | [13] -0.003 | [14] 0.116 | [15] 0.017 | [16] -0.063
